Measurements taken from PubChem BioAssay (NCATS).
Inconclusive results are not listed. A call without a number means that no potency is given here. Active and inactive are the calls of the source. The call rests on the fitted dose curve; in most records, active means well fitted inhibition curve with a large enough effect; inconclusive means small, poorly fitted or top-dose-only effect; inactive means flat fitted curve, though single readings scatter.

biological target: Lysine-specific demethylase 5B (Homo sapiens) (UniProt Q9UGL1); assay: Optimization screen for KDM5B Histone Demethylases FDH coupled qHTS against the LOPAC library (AID 1347166); conditions: KDM5B demethylation, FDH-coupled NADH fluorescence (FDH is formaldehyde dehydrogenase); series mostly up to 57.5 µM
Sequence (Q9UGL1 whole entry, looked up): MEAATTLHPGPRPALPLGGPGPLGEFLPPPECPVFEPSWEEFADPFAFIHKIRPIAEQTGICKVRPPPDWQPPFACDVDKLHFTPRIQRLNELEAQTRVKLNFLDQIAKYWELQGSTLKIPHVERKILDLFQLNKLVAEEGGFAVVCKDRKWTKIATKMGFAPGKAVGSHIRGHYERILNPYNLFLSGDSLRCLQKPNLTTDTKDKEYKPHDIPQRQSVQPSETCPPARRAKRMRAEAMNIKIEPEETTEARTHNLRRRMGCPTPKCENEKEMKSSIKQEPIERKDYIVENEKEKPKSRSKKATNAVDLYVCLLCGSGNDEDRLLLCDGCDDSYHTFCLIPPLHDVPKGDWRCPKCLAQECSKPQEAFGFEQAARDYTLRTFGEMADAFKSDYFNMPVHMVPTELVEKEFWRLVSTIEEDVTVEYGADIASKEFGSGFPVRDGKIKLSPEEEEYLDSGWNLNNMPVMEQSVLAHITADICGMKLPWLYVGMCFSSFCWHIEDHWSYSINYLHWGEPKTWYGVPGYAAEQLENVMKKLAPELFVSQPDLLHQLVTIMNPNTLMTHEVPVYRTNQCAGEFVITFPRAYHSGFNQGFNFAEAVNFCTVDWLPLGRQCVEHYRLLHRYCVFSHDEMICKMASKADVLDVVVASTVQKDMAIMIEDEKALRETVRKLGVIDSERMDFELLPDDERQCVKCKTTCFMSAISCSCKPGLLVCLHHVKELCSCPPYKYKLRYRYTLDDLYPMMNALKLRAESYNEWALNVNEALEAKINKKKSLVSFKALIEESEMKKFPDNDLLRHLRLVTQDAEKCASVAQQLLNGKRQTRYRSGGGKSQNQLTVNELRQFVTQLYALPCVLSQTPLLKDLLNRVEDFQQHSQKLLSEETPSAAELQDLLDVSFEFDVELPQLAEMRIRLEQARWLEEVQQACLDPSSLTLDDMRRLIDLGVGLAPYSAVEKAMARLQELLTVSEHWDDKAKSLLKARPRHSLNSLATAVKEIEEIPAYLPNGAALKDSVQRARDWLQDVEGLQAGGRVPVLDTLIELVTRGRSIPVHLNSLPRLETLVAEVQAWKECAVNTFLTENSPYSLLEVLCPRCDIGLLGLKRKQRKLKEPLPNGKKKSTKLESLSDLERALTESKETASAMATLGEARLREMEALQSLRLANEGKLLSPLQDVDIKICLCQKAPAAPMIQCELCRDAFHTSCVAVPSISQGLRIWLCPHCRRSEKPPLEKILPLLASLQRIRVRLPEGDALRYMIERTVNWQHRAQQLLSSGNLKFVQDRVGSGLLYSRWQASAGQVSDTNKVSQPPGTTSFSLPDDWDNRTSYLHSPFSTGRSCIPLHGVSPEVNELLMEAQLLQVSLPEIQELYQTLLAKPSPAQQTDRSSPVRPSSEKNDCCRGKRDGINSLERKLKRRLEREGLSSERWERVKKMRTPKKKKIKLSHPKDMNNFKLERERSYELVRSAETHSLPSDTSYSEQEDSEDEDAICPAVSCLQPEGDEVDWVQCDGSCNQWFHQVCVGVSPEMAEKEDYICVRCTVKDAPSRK
Outline: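 KDM5BDeltaAP (200nM final) in 50mM HEPES pH 7.5, 0.01% Tween-20 was preincubated with compound for 10 min at room temperature. A substrate mix of 12.5uM H3K4Me3, 25uM a-ketoglutarate, ascorbate, Fe2+, NAD+ and formaldehyde dehydrogenase was then added. NADH fluorescence (340/450 nm) was read initially and after 30 min.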

| Compound | Potency |
| --- | --- |
| COc1ccc2c(c1)/C(=C/c1cnc[nH]1)C(=O)N2 | inactive |
| C[C@@H]1O[C@@H](O[C@H]2C[C@@H](O)[C@]3(CO)[C@@H]4C(CC[C@]3(O)C2)[C@@]2(O)CC[C@H]([C@@H]3COC(=O)C3)[C@@]2(C)C[C@H]4O)[C@H](O)[C@H](O)[C@H]1O (stereo partly specified) | inactive |
| Cc1cc([C@@H]2CCCN2C)on1 | inactive |
| CCCN1CCc2cc(O)cc3c2[C@H]1Cc1ccc(O)c(O)c1-3 | inactive |
| COc1cc(CC(C)N)c(OC)cc1I (stereo unspecified) | inactive |
| C/C(O)=C(\C#N)C(=O)Nc1cc(Br)ccc1Br | inactive |
| CC(C)(O)[C@@H]1C2OC(=O)[C@@H]1[C@]1(O)C[C@H]3O[C@]34C(=O)O[C@H]2[C@]14C (tested in a mixture with another compound) | inactive |
| CCCN(CCC)[C@H]1CCc2c(F)ccc(O)c2C1 | inactive |
| CCOC(=O)c1ncn2c1[C@@H]1CCCN1C(=O)c1cc(OC)ccc1-2 | inactive |
| CC12NC(Cc3ccccc31)c1ccccc12 (stereo unspecified) | inactive |
| N[C@@H](Cn1ccc(=O)[nH]c1=O)C(=O)O | inactive |
| C[C@@H]1[C@@H]2Cc3ccc(O)cc3[C@@]1(C)CCN2CC1CC1 | inactive |
| CCCC[N+]1(C)C2CC(OC(=O)[C@H](CO)c3ccccc3)CC1C1OC12 (stereo partly specified) | inactive |
| NCCCP(=O)(O)O | inactive |
| CC1(C(=O)O)C2CCC(O2)C1(C)C(=O)O (stereo unspecified) | inactive |
| c1ccc2cc(CC3=NCCN3)ccc2c1 | inactive |
| Cc1o[nH]c(=O)c1CC(N)C(=O)O (stereo unspecified) | inactive |
| NCCc1ccc(S(=O)(=O)F)cc1 | inactive |

| Compound | Potency |
| --- | --- |
| C=CCN1CC[C@]23c4c5ccc(O)c4O[C@@H]2/C(=N/N=C2\CC[C@@]4(O)C6Cc7ccc(O)c8c7[C@@]4(CCN6CC=C)[C@@H]2O8)CC[C@@]3(O)C1C5 | inactive |
| C[N+]1(C)CCc2cc3c(cc2[C@H]1[C@@H]1OC(=O)c2c1ccc1c2OCO1)OCO3 | inactive |
| C[N+]1(C)C2CCC1CC(OC(=O)c1c[nH]c3ccccc13)C2 (stereo unspecified) | inactive |
| NC(CCCCCP(=O)(O)O)C(=O)O (stereo unspecified) | inactive |
| C[Se]C[C@H](N)C(=O)O | inactive |
| CCN(CCCl)Cc1ccccc1Br | inactive |
| C[C@H](N)CN1CCc2ccc(Br)cc21 | inactive |
| CN1CCc2cccc(Cl)c2CC1 | inactive |
| COc1ccc2[nH]c3c(c2c1)CCNC3 | inactive |
| CCCN1CCC[C@@H](c2cccc(O)c2)C1 | inactive |
| CCCN1CC[C@@H]2c3cc(O)ccc3CC[C@@H]21 | inactive |
| OC1CCCCC1N1CCC(c2ccccc2)CC1 (stereo unspecified) | inactive |
| O=C1C=CC(=O)C=C1 | inactive |
| CCN1C[C@@]2(COC)C3[C@@H](OC)C4[C@@H]1C3([C@@H]1C[C@]3(O)[C@H](OC(=O)c5ccccc5)[C@@H]1[C@]4(OC(C)=O)[C@@H](O)[C@@H]3OC)[C@H](OC)C[C@H]2O | inactive |
| C#CCN[C@H](C)Cc1ccccc1 | inactive |
| Oc1ccc2c3c1O[C@H]1c4oc5ccccc5c4C[C@@]4(O)C(C2)N(CC2CC2)CCC314 (stereo partly specified) | inactive |
| C[C@@H]1O[C@H](C[N+](C)(C)C)CS1 | inactive |
| N[C@@]1(C(=O)O)CC[C@@H](C(=O)O)C1 | inactive |
